Experimental data reported in PubChem BioAssay AID2315 (National Center for Advancing Translational Sciences (NCATS), 2010).
About 27,000 (9.3%) of roughly 290,000 compounds were called active. Shown is part of a subset that was picked to be rich in actives. Unmarked numbers belong to inactive results. Cut-off read from the data, not from the text of the source: active = inhibition mostly above about 28% (no sharp cut-off); inactive = mostly below about 43%.

Assay: A qHTS for Small Molecule Inhibitors of Shiga Toxin; note: 0% is about no effect
Conditions: Vero cells, Shiga toxin protein synthesis inhibition reporter; at 38.7 µM, hits give high values
With NNC(=O)c1cccc(COCC(F)(F)C(F)F)c1 the inhibition was -2.2%.
Work on COC(=O)C1(CCSC)NC(c2ccc(OC)cc2OC)C2C(=O)N(c3cccc(C(C)=O)c3)C(=O)C21 (configuration not stated) yielded an inhibition of -5.19%.
Cc1cc(C)cc(OCC(=O)Nc2cc(NC(=O)COc3cc(C)cc(C)c3)cc(C(=O)O)c2)c1 gave an inhibition of -3.47%.
In the case of O=C(CN1CCCCCC1)Nc1ccc(Cl)cc1F, the inhibition is reported as 1.73%.
In the case of COc1ccccc1C(=O)Nc1cccc(C(=O)N2CCOCC2)c1, the inhibition is reported as -11.1%.
In the case of O=C(NCc1cccc(Cl)c1)C1CCN(c2nnc(N3CCCC3=O)s2)CC1, the inhibition is reported as -4.8%.
Work on CCC(Oc1ccccc1C)C(=O)Nc1ccc(S(=O)(=O)Nc2cc(C)on2)cc1 (configuration not stated) yielded an inhibition of -4.41%.
Work on O=C(O)c1ccc(/C=N/NC(=O)c2ccc(Br)cc2)cc1 yielded an inhibition of 17.5%.
Work on Cc1ccn2c(c1)nc(=O)c1cc(S(=O)(=O)N3CCC(C)CC3)ccc12 yielded an inhibition of 14.3%.
With COc1ccc(C(=O)C2CCCN(S(=O)(=O)c3cccc(C)c3)C2)c(C)c1 (configuration not stated) the inhibition was -2.5%.
With CC(C)CNC(=S)Nc1ccc(F)cc1 the inhibition was 13.2%.
For Cc1ccc(NC(=O)c2oc3ccccc3c2C)c([N+](=O)[O-])c1, the inhibition was 46.2% (active).
With O=C(COC(=O)c1ccc(Cl)nc1)NCc1cccs1 the inhibition was -3.54%.
In the case of COc1ccc2[nH]c(C(=O)N/N=C/c3cc(OC)c(OC)c(OC)c3)cc2c1, the inhibition is reported as 8.34%.
Molecule O=S(=O)(c1ccc(-c2ccno2)s1)N1CCCCC1 has an inhibition of -11.5%.
With Cc1ccc(C(=O)NC2CC(C)(C)NC(C)(C)C2)c(C)c1 the inhibition was -6.82%.
In the case of Cc1ccc2c(C)c(C(=O)N3CCC(N4CCC(C(=O)NC5CC5)CC4)CC3)oc2c1, the inhibition is reported as -13.3%.
For Cc1nn(C)c(Cl)c1CN1CCC(n2nccc2NC(=O)C2CCCC2)CC1, the inhibition was -4.44%.
COc1ccc(C[C@H](C(=O)O)N2C(=O)c3ccc(C(=O)O)cc3C2=O)cc1 gave an inhibition of 2.25%.
For Cc1csc(NC(=O)CSc2nnc(-c3cccnc3)o2)n1, the inhibition was -20.1%.
In the case of Cc1cc(/C=N/NC(=O)c2cccnc2)c(C)n1CC(C)C, the inhibition is reported as 80.1% (active).
In the case of Cc1ccc(F)c(NC(=O)CCc2ccccc2)c1, the inhibition is reported as 70.1% (active).
O=C(O)c1ccc(/C=C2\SC(=S)N(NC(=O)c3ccc(Br)cc3)C2=O)cc1 gave an inhibition of -9.68%.
In the case of Cc1ccc(C)c(-n2nnnc2SCC(=O)c2c(N)n(C)c(=O)n(C)c2=O)c1, the inhibition is reported as -10.4%.
CC(=O)Nc1cccc(C(=O)Nc2nc(C)cs2)c1 showed an inhibition of 42.6%.
For O=C(Nc1cccc([N+](=O)[O-])c1)N1CCc2ccccc2C1, the inhibition was 88.6% (active).
CC1CCc2c(sc3nc4n(c(=O)c23)CCS4)C1 (configuration not stated) gave an inhibition of 33.9%.
COc1ccc(COC(=O)c2ccc(Cl)c(S(=O)(=O)N3CCOCC3)c2)cc1F showed an inhibition of -8.8%.
In the case of COc1ccc(CNC(=O)COc2cccnc2[N+](=O)[O-])cc1, the inhibition is reported as -2.63%.
With COC(=O)c1c(C)[nH]c(C)c1-c1ccc([N+](=O)[O-])cc1 the inhibition was 21.5%.
In the case of COc1ccc(C)cc1N(C(=O)Cn1nnc(-c2ccc(C)o2)n1)C(C(=O)NC1CCCC1)c1ccncc1 (configuration not stated), the inhibition is reported as -2.11%.
For Cc1ccccc1NC(=O)C1CCCN(C(=O)NCc2ccccc2)C1 (configuration not stated), the inhibition was -9.33%.
COc1ccc(C2CC(c3cccs3)=NN2c2nc(C)c(C(C)=O)s2)cc1OC (configuration not stated) gave an inhibition of 15.6%.
With O=C(c1ccc(F)cc1)n1c(=S)nc2ccccn21 the inhibition was 82.6% (active).
For CCC(=O)Oc1cccc(C(=O)Nc2ccc(-c3nnc(-c4ccco4)o3)cc2)c1, the inhibition was 90.4% (active).
With Clc1ccc(Nc2nc(-c3cccs3)cs2)nc1 the inhibition was 70.3% (active).
For COc1cccc(CNc2nc3nc4c(c(=O)n3[nH]2)CCC4)c1, the inhibition was -7.62%.
For COc1cccc(OC)c1C(=O)NC(=S)Nc1ccc(N2CCOCC2)c(Cl)c1, the inhibition was 44.5%.
Molecule COc1cccc(CNCc2ccc3c(c2)OCO3)c1 has an inhibition of -0.994%.
O=C(NCCCn1ccnc1)c1ccccc1F gave an inhibition of -3%.
Molecule CC(C)(C)Nc1c(N)c(=O)oc2ccccc12 has an inhibition of 10.6%.
For O=C(NCCc1csc(-c2ccccc2)n1)c1ccccc1F, the inhibition was 40.5%.
In the case of COC(=O)c1sccc1NC(=O)c1csc2c1CCCC2, the inhibition is reported as 92.6%.
CCOC(=O)c1sc(NC(=O)CSc2nc(O)c(Cc3ccccc3)c(=O)[nH]2)nc1C showed an inhibition of 107%.
Molecule O=S(=O)(NCCc1ccc(Cl)cc1)c1cccs1 has an inhibition of 10.5%.
With Cc1ccc(SCc2c(C(=O)N/N=C/C3CC=CCC3)nnn2-c2nonc2N)cc1 (configuration not stated) the inhibition was -9.77%.
For N#Cc1cccc(NC(=O)CCC2CCCC2)c1, the inhibition was 33.8% (active).
Work on CC1C(=O)Nc2ccccc2N1C(=O)c1ccc(F)cc1F (configuration not stated) yielded an inhibition of 26.5%.
In the case of CCOc1ccc(NC(=O)NNC(=O)c2ccc(Cl)cc2Cl)cc1, the inhibition is reported as 13.5%.
With CCCc1c(C(=O)Nc2ccc(F)cc2)cnn1-c1ccccc1 the inhibition was 58.3% (active).
O=C(N/N=C\c1cccnc1)c1cc(-c2ccccc2)nc2c(Cl)cccc12 gave an inhibition of -27%.
O=C(NCc1ccncc1)C1CCCN(S(=O)(=O)c2ccc(Br)cc2)C1 (configuration not stated) showed an inhibition of -9.96%.
Work on COc1cccc(CN(C)CC2CCCN(CCc3ccc(Cl)cc3)C2)c1OC (configuration not stated) yielded an inhibition of -3.67%.
For O=C(Nc1ccc(C(=O)NCc2ccccc2Cl)cc1)C1=CSCCO1, the inhibition was 47.1% (active).
CC(C)N(Cc1nc(-c2ccc3c(c2)OCO3)no1)CC1CCC(=O)N1 (configuration not stated) showed an inhibition of -4.06%.
With CCOc1ccc(N/C=C/C(=O)c2ccccc2)cc1 the inhibition was 69.8% (active).
With CC(C)CCC(C)NC(=O)c1ccc2nccnc2c1 (configuration not stated) the inhibition was 95.5% (active).
With Cc1noc(C)c1C(=O)NCCc1ccc(S(N)(=O)=O)cc1 the inhibition was 10.5%.
O=C(NC1CCCCC1)C1c2ccccc2C(=O)N1Cc1ccco1 (configuration not stated) gave an inhibition of 2.78%.
With O=C(NCc1cn2ccsc2n1)Nc1ccc(Cl)cc1 the inhibition was -6.11%.
Molecule CC(C)[C@H](NC(=O)N1CCn2c1nc1ccccc12)C(=O)NCc1ccc2c(c1)OCO2 has an inhibition of 10.7%.
COc1ccccc1-c1nnc(SCC(=O)Nc2ccccc2)o1 gave an inhibition of 22.9%.
